Assay results: ChEMBL document CHEMBL4513216, “Probing the Open Global Health Chemical Diversity Library for Multistage-Active Starting Points for Next-Generation Antimalarials” (ACS Infect Dis, 2020)
Out of some 68,000 compounds screened, about 2,700 (4%) showed an effect of 50% or more. The entries come from a sample that favours strong results as a whole.

tested on: Plasmodium berghei; test: Screen against P. berghei liver stage (PbLuc), transformed with Luciferase, at 2uM; assay type: functional, HepG2; settings: tested at 2 uM

| Structure (SMILES) | INHIBITION [%] |
| --- | --- |
| Cn1ccc(C(=O)Nc2cccc(-c3ccc4c(c3)CCO4)n2)cc1=O | -17.18 |
| CC(C)C(=O)NCCNC(=O)C(C)OCC(F)(F)F (stereo unspecified) | 57.76 |
| CC(=O)N1CCN(C(=O)NC(C)Cn2ccnc2)CC1 (stereo unspecified) | 14.47 |
| CCS(=O)(=O)N1CCN(C)c2ncccc2C1 | 4.07 |
| O=C1CC2(CCN(S(=O)(=O)C3CC3)C2)CN1c1cncnc1 (stereo unspecified) | 34.34 |
| CC(=O)c1cc(C(=O)NC2(c3ccc(Br)cc3)CC2)n(C)c1 | 63.4 |
| CS(=O)(=O)CCN1CCCC1c1noc(C2CC2)n1 (stereo unspecified) | 21.83 |
| CC(C)(CN)NS(=O)(=O)c1cccc(F)c1F | -6.69 |
| COc1cc(NC(=O)c2ccc(C)cc2C)c(C(=O)N(C)C)cc1OC | 26.48 |
| CCNc1cc2c(nn1)CCN(C(=O)c1cccc3c1OCO3)C2 | 1.63 |
| CCCc1n[nH]c(C2CN(C(=O)CCn3ccccc3=O)CCO2)n1 (stereo unspecified) | 60.09 |
| CC(C)c1cc(CN(C)C(=O)CN2CCCCC2=O)no1 | -11.61 |
| CS(=O)(=O)N1C[C@@H]2CC[C@H]1CN(Cc1ccncc1)C2 | -56.9 |
| Cn1ncc2c(NC3CCC3)nc(-c3ccncc3)nc21 | -24.62 |
| CC1Cc2cc(-c3cncn3CC(=O)NC(C)(C)C)ccc2N1C (stereo unspecified) | 37.4 |
| NCc1cn(CC2CCCN(C(=O)NCCc3ccc(F)cc3)C2)nn1 (stereo unspecified) | 62.51 |
| CCCc1n[nH]c(C2CN(C(=O)Cn3ccccc3=O)CCO2)n1 (stereo unspecified) | -53.98 |
| CN(CCn1nc2ccccn2c1=O)CC(=O)N1CCCC1 | 17.19 |
| CN(Cc1ccccc1O)C(=O)NC1CCCN(c2ncccn2)C1 (stereo unspecified) | -12.48 |
| Cc1nc(C2CCCN(C(=O)c3ccc(Cl)cn3)C2)no1 (stereo unspecified) | -29.54 |
| O=S(=O)(Cc1ccccc1)c1nnc(N2CCOCC2)s1 | 52.08 |
| OCC(O)CN1CCc2onc(-c3ccc(C(F)(F)F)cc3)c2C1 (stereo unspecified) | -83.25 |

| Structure (SMILES) | INHIBITION [%] |
| --- | --- |
| CC(=O)NCC1CCC2(CCN(c3ncc(C(C)=O)c(C)n3)CC2)O1 (stereo unspecified) | 11.37 |
| Cc1ncc(CNC(=O)CCc2cccc(F)c2)c(C2CCCN2C)n1 (stereo unspecified) | 7.21 |
| Cn1cc(CN2CCOC(c3nccnc3-c3cccc(F)c3)C2)cn1 (stereo unspecified) | 11.74 |
| CN(Cc1c(F)cccc1Cl)C(=O)Nc1cnn(CC(N)=O)c1 | 11.07 |
| CCOc1cccc(C(C)NC(=O)N2CCC3(CC2)OCCO3)c1 (stereo unspecified) | 58.01 |
| N#Cc1ccc(N2CCC3(CC2)CC(N2CCOCC2)CO3)cc1 (stereo unspecified) | -0.69 |
| CCC(C)NC(=O)NCCCn1nc2ccccn2c1=O (stereo unspecified) | 55.7 |
| O=C(Cc1c[nH]c2ccccc12)N1CCN(C(=O)c2ccoc2)CC1 | 54.49 |
| CSCCC(=O)NCc1cc2n(n1)CCCN(C1CCCCC1)C2 | -12.95 |
| c1ncc(Nc2nccc(C3CCCCN3CC3CCCCC3)n2)cn1 (stereo unspecified) | -8.23 |
| CC(C)CN1CCN(C(=O)CCn2cccn2)CC1 | 0.74 |
| CCc1nc(C2CCCN2CCCS(N)(=O)=O)no1 (stereo unspecified) | 22.29 |
| Cc1cccc(OCCNC(=O)C(C)S(=O)(=O)c2ccccn2)c1 (stereo unspecified) | -27.59 |
| CCN1CCc2c(cccc2NC(=O)N(C)C2CCSC2)C1 (stereo unspecified) | 51.9 |
| CN(CC(=O)Nc1ccccc1C(=O)NC1CC1)Cc1ccccc1Cl | 19.66 |
| CCN(CC)Cc1cc(C(=O)N2CCC3(CCN(C)CC3)C2)c(C)o1 | -14.17 |
| Cc1cnn(C2CN(CCOc3ccccc3C#N)C2)c1 | -21.72 |
| Fc1ccc(OCCNC2CCN(Cc3ccccn3)CC2)c(F)c1 | -31.26 |
| Nc1nccc(C2CCN(CCO)C2)n1 (stereo unspecified) | 19.86 |
| CC(=O)c1ccc(-c2cnn(CC(=O)Nc3cc(C)nn3C)c2)nc1 | 36.09 |
| O=C(O)[C@@H]1CN(C(=O)CN2Cc3ccccc3C2)C[C@H]1c1ccncc1 | 27.42 |
| Cc1noc([C@H]2C[C@H]3OCC[C@H]3N(Cc3cccs3)C2)n1 | -27.21 |

| Structure (SMILES) | INHIBITION [%] |
| --- | --- |
| CC(Cc1ccco1)NC(=O)Nc1ccc(N2CCCC2)nc1 (stereo unspecified) | 5.91 |
| Cc1ccnc(C2CCN(c3ccnc(C)n3)C2)n1 (stereo unspecified) | 17.24 |
| CCn1cc(-c2cc(C(F)F)n3nc(CC(=O)O)nc3n2)cn1 | -20.05 |
| CCN(CC)c1ncc2c(c1C(=O)O)CCN(C1CCOC1)C2 (stereo unspecified) | 24.51 |
| CCCn1c(C)c(CC(=O)NCCOC)c2c1CC(C)(C)CC2=O | 18.91 |
| CC(C)N1CCN(c2ccc3ccc(C(=O)NC4CCCC4)cn23)CC1 | 50.17 |
| CSC(C)C(=O)NCc1ccnc(N2CCN(C)CC2)c1 (stereo unspecified) | 22.29 |
| O[C@]12CCNC[C@H]1CN(c1ccnc3ccccc13)CC2 | 16.35 |
| CCC(O)CNC(=O)c1cc(COc2ccc(OC)cc2Cl)[nH]n1 (stereo unspecified) | 52.98 |
| Cc1nc2cc(O)nn2c(C)c1CCC(=O)NCc1cc(Br)cs1 | 15.28 |
| COc1ccc(OCc2cc(C(=O)N3CCOCC3)n[nH]2)c(Cl)c1 | 15.05 |
| O=C(NCCOC1CCCC1)c1ccc(-c2ccco2)[nH]c1=O | -40.62 |
| O=C(C1CCC1)N1CCCC(c2ccnc(Nc3cnccn3)n2)C1 (stereo unspecified) | 57.82 |
| CCOC(=O)CSc1ccc(-c2nc(CC)no2)cn1 | 46.51 |
| CCOCC(=O)N1Cc2nccn2CC(CN(C)C)C1 (stereo unspecified) | -8.84 |
| COCC1c2nnn(CC3CC3)c2CCN1C(=O)c1cnccn1 (stereo unspecified) | 1.92 |
| CNC(=O)NCC(=O)N1CCCC1Cc1cccc(F)c1 (stereo unspecified) | 41.21 |
| CCc1nnc(Nc2cc(C)nc(C3CCN(c4ccncn4)C3)n2)s1 (stereo unspecified) | 37.36 |
| CCOc1ccc2[nH]c(=O)c(CN3CCN(S(N)(=O)=O)CC3)cc2c1 | 43.05 |
| O=C(Cc1cnc(-c2c(Cl)cccc2Cl)s1)N1CCC2(CC1)OCCO2 | -6.29 |
| COC1CCN(CCNC(=O)NC(C)c2ccc(F)c(F)c2)CC1 (stereo unspecified) | 54.29 |
| CC(=O)Nc1nc(C(=O)N2CCCC(n3nc(C)nc3C)C2)cs1 (stereo unspecified) | 9.17 |
